The record followed here is PubChem BioAssay AID588358 (NMMLSC, 2011).

Among all 310,000 compounds or so, about 1,500 (0.48%) were called active.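 The calls were made as follows: active = binding more than 3 SD below its plate's average and above zero; inconclusive = below that plate limit but binding exactly zero; inactive = the rest.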 This excerpt belongs to a sample that is enriched for actives.

The test deals with Desmoglein-3 (Homo sapiens) (UniProt P32926). Kind of test: inhibitors of pemphigus antibody binding to DSG3, primary screen, biochemical, bead-based, flow cytometry, scFv-GFP (AID 588358).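 Also: hits lower antibody fragment binding to DSG3.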 As to conditions: DSG3-coupled beads, scFv-anti-DSG3-GFP binding, at 10 µM, active compounds read low. In general terms: Flow cytometry measures light scatter and fluorescence of single cells or particles in a stream.
Desmoglein-3 (Homo sapiens), sequence (P32926 whole entry, looked up, the tested form may be a part): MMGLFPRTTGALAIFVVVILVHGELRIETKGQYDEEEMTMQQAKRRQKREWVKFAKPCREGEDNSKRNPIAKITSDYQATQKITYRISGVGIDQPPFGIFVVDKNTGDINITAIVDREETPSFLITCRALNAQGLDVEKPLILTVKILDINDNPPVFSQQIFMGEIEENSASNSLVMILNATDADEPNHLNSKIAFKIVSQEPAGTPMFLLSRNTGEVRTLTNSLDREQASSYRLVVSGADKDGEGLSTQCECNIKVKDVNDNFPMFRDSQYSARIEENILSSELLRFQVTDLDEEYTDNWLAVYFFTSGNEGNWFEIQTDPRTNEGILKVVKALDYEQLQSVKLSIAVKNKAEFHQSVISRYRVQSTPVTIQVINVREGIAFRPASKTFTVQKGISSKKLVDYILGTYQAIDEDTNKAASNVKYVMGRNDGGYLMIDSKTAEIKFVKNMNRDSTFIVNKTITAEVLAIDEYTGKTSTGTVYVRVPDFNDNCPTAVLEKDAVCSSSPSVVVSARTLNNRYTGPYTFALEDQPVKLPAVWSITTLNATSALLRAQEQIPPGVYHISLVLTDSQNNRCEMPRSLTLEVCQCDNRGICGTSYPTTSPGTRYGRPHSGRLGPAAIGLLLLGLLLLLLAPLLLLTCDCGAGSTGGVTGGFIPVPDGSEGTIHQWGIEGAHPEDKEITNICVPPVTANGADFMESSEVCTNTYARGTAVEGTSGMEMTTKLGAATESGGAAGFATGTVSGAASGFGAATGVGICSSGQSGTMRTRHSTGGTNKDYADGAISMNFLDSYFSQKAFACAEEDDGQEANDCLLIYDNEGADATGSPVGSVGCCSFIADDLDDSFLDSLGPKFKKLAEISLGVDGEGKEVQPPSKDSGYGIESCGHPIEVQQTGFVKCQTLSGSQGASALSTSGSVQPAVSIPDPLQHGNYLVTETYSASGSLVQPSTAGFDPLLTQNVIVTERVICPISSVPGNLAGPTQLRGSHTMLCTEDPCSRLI
Regarding `CCOC(=O)c1cc(-c2sc(NC(=O)c3ccccc3)nc2C)n(-c2ccc(Br)cc2)n1`, the binding (percent of control) is 102% (inactive).
On to `Cc1cc(-c2ccc(S(=O)(=O)N3CCc4ccccc4C3)s2)on1`, for which the binding (percent of control) was 80.5% (active).
Regarding `CCCCCC(=O)N1C[C@H](O)[C@@H](n2cc(COC(=O)c3ccccc3)nn2)C[C@@H]1c1ccc(C)cc1`, the binding (percent of control) was 102% (inactive).
The result for `COc1ncnc2c1ncn2CCCNCCN1CCOCC1` reads 98% (inactive).
In the case of `Cc1ccc(C=O)c([B-](F)(F)F)c1`, the binding (percent of control) was 103% (inactive).
`C=CCOc1cccc(C2C(C(=O)c3ccc(C)o3)=C(O)C(=O)N2CCN2CCOCC2)c1` (centres undefined): the binding (percent of control) was 102% (inactive).
As to `COc1ccc(CN2C(=O)C(CC(=O)NCc3cccc4ccccc34)CC(C(=O)N3CCOCC3)=C2C)cc1` (centres undefined), the binding (percent of control) is 102% (inactive).
Next, `Cc1ccc(NC(=O)CN2CCc3ccccc3C2)cc1`: 95.1% (inactive).
Consider `COc1cc(C)c(CN2CCN(C(=O)CCC(=O)c3ccc(C)s3)CC2)cc1OC`, for which the binding (percent of control) was 98.2% (inactive).
Turning to `CC(=O)Nc1ccc(NC(=O)c2sc3nc4c(c(-c5ccc(C)cc5)c3c2N)CCC4)cc1`, the binding (percent of control) was 6.32% (active).
As for `Cc1cc2nc3c(=O)n(Cc4ccccc4)c(=O)[nH]c3nc2cc1N`, the binding (percent of control) is 99.2% (inactive).
For `Cc1nn(CC(=O)Nc2ccc(F)cc2)c(=O)c2ccccc12`, the binding (percent of control) was 105% (inactive).
Turning to `O=C(CSc1ccc(-c2ccc(-n3cccn3)cc2)nn1)Nc1ccc([N+](=O)[O-])cc1`, the binding (percent of control) was 89.5% (active).
Take `CC1=C(C(=O)Nc2cccc(C(=O)NCC(C)c3ccccc3)c2)SCCO1` (centres undefined): the binding (percent of control) was 106% (inactive).
As for `O=C(Nc1cc(F)ccc1F)c1ccc2c(=O)n3c(nc2c1)CCC3`, the binding (percent of control) is 98.5% (inactive).
Regarding `COc1ccc(-c2noc(CCC(=O)N3CCN(c4cccc(C)c4)CC3)n2)cc1`, the binding (percent of control) is 98.6% (inactive).
On to `Cc1ccc(CCNC(=O)CN2C(=O)CSc3ccc(S(=O)(=O)N4CCOCC4)cc32)cc1`, for which the binding (percent of control) was 100% (inactive).
Turning to `O=C(c1ccco1)N1CCN(Cc2cccc(C(F)(F)F)c2)CC1`, the binding (percent of control) is 107% (inactive).
In the case of `CCOc1cc(C2C(C(=O)c3ccco3)=C(O)C(=O)N2Cc2ccccc2)ccc1O` (centres undefined), the binding (percent of control) is 104% (inactive).
Turning to `COc1ccc(NC(=O)Cn2nnc(C(=O)NCCc3ccc(OC)c(OC)c3)c2N)cc1`, the binding (percent of control) is 103% (inactive).
In the case of `Cc1ccc(NC(=O)CN(C)Cc2ccc(F)cc2)c([N+](=O)[O-])c1`, the binding (percent of control) is 93.5% (inactive).
On to `O=C(CSc1ccc(C(F)(F)F)cc1[N+](=O)[O-])NCCOc1ccccc1`, for which the binding (percent of control) is 87.7% (active).
For `N#CCCN(C(=O)Nc1ccc(Cl)c(Cl)c1)C1CCCCC1`, the binding (percent of control) was 105% (inactive).
Next, `CC1(C2CC2)NC(=O)N(CC(=O)N2CCN(c3ccccc3F)CC2)C1=O` (centres undefined): 101% (inactive); `CCCCOC(=O)NCN1C(=O)C2C3C=CC(C3)C2C1=O` (centres undefined): 110% (inactive); `Cc1ccnc(SC2CC(=O)N(c3ccccc3)C2=O)n1` (centres undefined): 95.7% (inactive).
The result for `COc1ccc(NC(=O)CSc2ncnc3[nH]ncc23)cc1` reads 106% (inactive).
In the case of `COc1ccc(CN2C(=O)C(CC(=O)NC3CCCCC3)CC(C(=O)N3CCOCC3)=C2C)cc1` (centres undefined), the binding (percent of control) was 102% (inactive).
As to `CCCCCCn1c(=O)n2n(c1=O)C[C@]1(OC(=O)NCc3ccc(OC)c(OC)c3)CN(S(=O)(=O)c3ccc(C)cc3)C[C@]1(O)C2`, the binding (percent of control) is 108% (inactive).
With `CCOc1ccccc1Nc1ccc2nonc2c1[N+](=O)[O-]`, the binding (percent of control) was 96.1% (inactive).
For `CN(CC(=O)Nc1ccc(N2CCOCC2)cc1)CC(=O)Nc1ccccc1[N+](=O)[O-]`, the binding (percent of control) was 116% (inactive).
On to `CCN(CC)C(=O)C1=C(C)N(Cc2ccc(F)cc2)C(=O)C(CC(=O)NC2CCCC2)C1` (centres undefined), for which the binding (percent of control) was 109% (inactive).
Turning to `O=S(=O)(NCc1ccccc1)c1ccc(S(=O)(=O)N2CCCC2)cc1`, the binding (percent of control) is 7.03% (active).
Turning to `Cc1cc(C)c([N+](=O)[O-])cc1-c1ccc(/C=N/NC(=O)c2nonc2N)o1`, the binding (percent of control) was 87.1% (active).
Regarding `CC(C)[C@H](NC(=O)c1ccccc1F)C(=O)Nc1cccc(S(=O)(=O)N2CCOCC2)c1`, the binding (percent of control) was 107% (inactive).
With `CCOc1ccc(CNC(=O)CCC(=O)N2CCSc3ccccc32)cc1`, the binding (percent of control) was 102% (inactive).
As for `COCCCN1C(=O)C(CC(=O)NCc2cccs2)CC(C(=O)N2CCOCC2)=C1C` (centres undefined), the binding (percent of control) was 99.9% (inactive).
Next, `CCN(CC)CCn1cnc2c1c(=O)[nH]c(=O)n2Cc1ccccc1`: 65.2% (active).
In the case of `Cc1ccc(S(=O)(=O)/N=C2\C=C(NS(=O)(=O)c3ccc(C)cc3)C(=O)c3ccccc32)cc1`, the binding (percent of control) is 97.2% (inactive).
The result for `CCOC(=O)c1sc(NC(=O)c2sc(C)nc2C)nc1C` reads 96.7% (inactive); that for `O=S(=O)(c1cccc(C(F)(F)F)c1)N1c2ccccc2-n2cccc2C1c1cccnc1` (centres undefined), 99.9% (inactive); that for `O=C(c1cc(-c2ccccc2O)on1)N1CCCC1`, 105% (inactive).
In the case of `CN(C)C(CNC(=O)c1cccc(S(=O)(=O)N2CCc3ccccc3C2)c1)c1ccccc1` (centres undefined), the binding (percent of control) was 97.5% (inactive).
`Cn1ncc([N+](=O)[O-])c1C(=O)Nc1cc(Cl)ccc1Cl`: the binding (percent of control) is 102% (inactive).
The result for `CCOc1cc(/C=N/NC(=O)c2c(C)nc3ccc(Cl)cn23)ccc1O` reads 108% (inactive); that for `Cc1cccc(-c2nc(Nc3ccc(O)cc3)c3ccccc3n2)c1`, 324% (inactive); that for `COc1ccc([C@H]2N[C@]3(CCCN(CC4CCCCC4)C3=O)[C@H]3C(=O)N(C)C(=O)[C@@H]23)cc1`, 106% (inactive).
With `CC(=O)c1c(C)n(-c2ccc(C)cc2)c2ccc(O)cc12`, the binding (percent of control) was 61.8% (active).
Next, `O=C(CSc1ccccn1)N1CCN(S(=O)(=O)c2ccc(Cl)cc2)CC1`: 96.2% (inactive).
As to `Nc1ccc2nc3c(=O)[nH]c(=S)[nH]c3nc2c1`, the binding (percent of control) is 19% (active).
Regarding `CCC(C(=O)N1CCOCC1)n1c(C(=O)OC)cc2occc21` (centres undefined), the binding (percent of control) is 99.3% (inactive).
Next, `O=Nc1c(O)cc(O)c2ccccc12`: 104% (inactive); `COc1ccc(CCNC(=O)/C(C#N)=C2\N=C(NC(=O)c3cccs3)c3ccccc32)cc1`: 81.2% (active); `O=S1(=O)CCN(C2CCCCCCCCCCC2)CC1`: 96.7% (inactive).
Turning to `O=C(NN=Cc1ccc([N+](=O)[O-])cc1)C1CC1`, the binding (percent of control) is 122% (inactive).
As to `CC(C)N=C1CCCC1C(=S)SSC(=S)C1CCCC1=NC(C)C` (centres undefined), the binding (percent of control) was 102% (inactive).
Next, `CCCC(C(=O)N1CCOCC1)N1C(=O)C2C3C=CC(C3)C2C1=O` (centres undefined): -12.4% (active).
Next, `CC(C)(C)C(=O)OCc1nc(-c2ccc(O)c(O)c2)cs1`: 103% (inactive); `COc1cccc(C(=O)Nc2nnc(S(=O)(=O)N3CCCCC3)s2)c1`: 99.3% (inactive).
